The record followed here is PubChem BioAssay (NCI).

Molecules are shown by their SMILES. Compounds without any hit were thinned out: in the full panel of roughly 83,000, 20% have a hit.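 Testing used 96-well plates and a 48-hour single-concentration exposure. Example: -40 means 40% of the starting cells died.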 Activity calls are given as the source filed them.

The test system of the experiment is SN12C renal. Briefly: NCI-60 one-dose screen, 48 h (100 = growth as untreated, 0 = no growth, -100 = all killed). The note with it: 10 µM unless noted. On the procedure: Growth inhibition of the SN12C human tumor cell line is measured as a screen for anti-cancer activity. Cells are grown in 96 well plates and exposed to the test compound for 48 hours. Compounds are tested at a single concentration, which is 10^-5 M for most compounds. The reported endpoint is percent growth (GI% or GIPRCNT), where numbers from 0 - 100% represent growth inhibition, and numbers from -100% - 0 represent cell death. For example, a value of 40 represents 60% growth inhibition. A value of 0 means no net growth occurred over the course of the experiment. A value of -40 indicates 40% of cells at the beginning of the experiment died by the end of the experiment. A value of -100 means all cells are dead at the end of the experiment.
NCI-60 Human Tumor Cell Lines Screen was performed using the standard one-dose NCI protocol, which is described in more detail at https://dtp.cancer.gov/discovery_development/nci-60/default.htm.
Compounds with GIPRCNT values below 10 were considered active. Activity score was based on GIPRCNT using the following formula: […]
Score is 0 for GIPRCNT values of 100 or above, 50 for GIPRCNT values of 0, and 100 for GIPRCNT values of -100.
Regarding `CC1(c2ccccc2)NC(=O)N(CC(=O)Nc2cccc(I)c2)C1=O` (stereo not given), the growth is 96.9% (inactive).

For the compound `CC(C)CN(C(=O)c1ccc(Cl)cc1)c1c(N)n(CC(C)C)c(=O)[nH]c1=O`, the growth is 87.8% (inactive).

As for `C[C@]12C[C@H]1CC[C@]1(C)[C@@H]2CC[C@@]23C[C@H](CC[C@H]21)[C@@](O)(CO)C3`, the growth was 92% (inactive).

As for `C/C(=C(/c1ccccc1)c1ccc(OCC(O)CNCCN2CCOCC2)cc1)c1ccccc1` (stereo not given), the growth is 76.1% (inactive).

`CCN(CC)CCSCCCNc1c(C)cnc2cc(Cl)ccc12`: the growth is 82.7% (inactive).

Consider `CCCCCCCCCCCCCCCC(=O)OC[C@@]1(O)C[C@@]23CC[C@@H]4C(C)(C)CCC[C@@]4(C)[C@@H]2CC[C@H]1C3`, for which the growth was 93.6% (inactive).

Consider `Nc1c(C(=O)Nc2ccc(Cl)cc2)cc(-c2nc3ccccc3s2)c(=O)n1NS(=O)(=O)c1ccc(Cl)cc1`, for which the growth was 95% (inactive).

For `Cn1c(COC(=O)NCCn2ccnc2)nc2c(N3CCOCC3)nc(-c3ccccc3)nc21`, the growth is -90.3% (active).

Turning to `O=C(Nc1ccc2cc3ccc(NC(=O)NC4CCCCC4)cc3nc2c1)NC1CCCCC1`, the growth is 88.2% (inactive).

In the case of `CCCCCCN(C)Cc1ccc(OCCOc2ccc(CN(C)CCCCCC)cc2)cc1`, the growth is 40.1% (inactive).

Consider `COc1ccc(-n2cc(-c3cc(OC)c(OC)c(OC)c3)n(C(C)=O)c2=O)cc1`, for which the growth is 93.4% (inactive).

Take `Cc1cn(-c2cc(C(=O)Nc3cccc(C#Cc4cccc5[nH]nc(N)c45)c3)cc(C(F)(F)F)c2)cn1`: the growth is 62.3% (inactive).

Consider `O=c1[nH]nc(-c2ccc(Br)cc2)cc1Cc1ccc(O)cc1`, for which the growth was 90.5% (inactive).

On to `c1ccc(C2CC(c3cccc(Nc4ccncc4)c3)=NN2c2ccccc2)cc1` (stereo not given), for which the growth is 77.9% (inactive).

Regarding `Cc1nc2sc(C(=O)Nc3cccc(Br)c3)c(N)c2cc1C(=O)c1ccc(C(F)(F)F)cc1`, the growth is 71% (inactive).

As for `COc1ccc2c(c1)OC1=C(C(=O)OC1)C2c1cc(OC)c(OC)c(OC)c1` (stereo not given), the growth is 47.7% (inactive).

Regarding `Cc1ccc2[nH]c(=O)cc(-n3nncc3COc3ccc(C=O)cc3)c2c1`, the growth is 106% (inactive).

Regarding `O=C(Nc1ccccc1)Oc1ccccc1-c1ccccc1`, the growth was 98.5% (inactive).

As to `CCC(C)C(N)C(=O)NNc1n[nH]c(=S)n1N` (stereo not given), the growth is 99.2% (inactive).

Take `Clc1ccc(N2N=C(c3cccc(Nc4ccncc4)c3)CC2c2ccccc2)cc1` (stereo not given): the growth is 86.1% (inactive).

For `COc1nccnn1`, the growth is 97.1% (inactive).

Regarding `NC(=S)N/N=C(\c1ccc(Cl)cc1)C1CC1`, the growth was 83% (inactive).

On to `O=C(Nc1ccc2cc3ccc(NC(=O)N4CCCCCC4)cc3nc2c1)N1CCCCCC1`, for which the growth was -57.6% (active).

Consider `O=c1[nH]c(=O)[nH]c(=S)[nH]1`, for which the growth is 94.3% (inactive).

Regarding `COc1ccccc1N1CCN(C(=O)c2ccc3nc(NC(=O)c4ccc(NCCc5ccccc5)c([N+](=O)[O-])c4)sc3c2)CC1`, the growth is 77.2% (inactive).

In the case of `Clc1nc(Nc2ccccc2)nc(Nc2ccccc2)n1`, the growth is 95.9% (inactive).

For `Cc1cc(C)n(Nc2nc3ccccc3[nH]c2=O)c(=O)c1C#N`, the growth was 89.8% (inactive).

On to `Nc1nc(N)nc(NCc2ccccc2)n1`, for which the growth is 98.4% (inactive).

Take `CCCCCCCCCCCC(=O)C(CCCCCCCCCC)C(=O)Nc1ccccc1` (stereo not given): the growth is 98.1% (inactive).

As to `COc1cc(C2CC(c3cccc(Nc4ccncc4)c3)=NN2c2ccc(Cl)cc2)cc(OC)c1OC` (stereo not given), the growth is 54.7% (inactive).

For the compound `C=C(C)[C@@H]1CC[C@]2(C=O)CC[C@]3(C)[C@H](CC[C@@H]4[C@@]5(C)CCCNC(C)(C)[C@@H]5CC[C@]43C)[C@@H]12`, the growth is 74.1% (inactive).

Consider `CC(C)(C)CC(C)(C)Nc1c(-c2ccc(C(F)(F)F)cc2)nc2cnccn12`, for which the growth was 86.1% (inactive).

Consider `CC1(C)[C@H](O)CC[C@]2(C)[C@@H]1CC[C@@]13C[C@@H](CC[C@H]12)[C@@](O)(CO)C3`, for which the growth is 103% (inactive).

In the case of `CCNNC(=O)[C@@H]1[C@H](c2cc(OC)c(OC)c(OC)c2)c2cc3c(cc2[C@H](O)[C@H]1CO)OCO3`, the growth was 24% (inactive).

`CCCCCCCC(=O)Nc1nc2[nH]c(CN3CCN(Cc4cccc(I)c4)CC3)c(CN3CCN(Cc4cccc(I)c4)CC3)c2c(=O)[nH]1`: the growth is -87.3% (active).

In the case of `Cc1c2c(cc[n+]1Cc1ccc(F)cc1)c1ccc(OCc3cccc(F)c3)cc1n2Cc1cccc(F)c1`, the growth was -90.5% (active).

`Clc1ccc(C2CC(c3cccc(Nc4ccncc4)c3)=NN2c2ccc(Cl)cc2)cc1` (stereo not given): the growth was 39.6% (inactive).

Turning to `Brc1ccc(C2CC(c3cccc(Nc4ccncc4)c3)=NN2c2ccccc2)cc1` (stereo not given), the growth is 81.2% (inactive).

As to `Clc1nc(Cl)c2ncn(CC3(Cn4cnc5c(Cl)nc(Cl)nc54)COC3)c2n1`, the growth was -86.6% (active).

For the compound `CN1C2CCC1CN(c1cnc(C(=O)Nc3cc(F)cc4cccnc34)cn1)C2`, the growth is 51.4% (inactive).
